Experiment [1] addresses T1, Aspartate--tRNA(Asp/Asn) ligase (Mycobacterium tuberculosis (strain ATCC 25618 / H37Rv)) (UniProt P9WFW3).
T1 sequence (whole entry): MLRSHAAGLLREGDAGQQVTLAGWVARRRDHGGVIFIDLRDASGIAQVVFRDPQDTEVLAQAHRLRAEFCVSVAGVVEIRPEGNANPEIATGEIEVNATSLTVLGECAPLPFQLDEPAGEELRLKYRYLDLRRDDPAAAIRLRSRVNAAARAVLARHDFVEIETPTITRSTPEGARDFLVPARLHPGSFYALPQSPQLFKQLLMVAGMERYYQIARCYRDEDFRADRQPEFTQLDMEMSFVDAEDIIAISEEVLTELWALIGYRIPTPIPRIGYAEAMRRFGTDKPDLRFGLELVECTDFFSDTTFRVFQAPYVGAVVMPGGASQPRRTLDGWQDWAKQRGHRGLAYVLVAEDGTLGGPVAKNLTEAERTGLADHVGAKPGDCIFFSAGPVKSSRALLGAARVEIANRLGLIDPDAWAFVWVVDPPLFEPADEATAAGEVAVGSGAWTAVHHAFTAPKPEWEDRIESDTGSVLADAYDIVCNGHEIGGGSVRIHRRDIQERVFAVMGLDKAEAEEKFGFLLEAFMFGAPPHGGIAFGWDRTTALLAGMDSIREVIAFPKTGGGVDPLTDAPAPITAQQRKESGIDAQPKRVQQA
Briefly: Assay for Asp RNA synthetase-1 from Mycobacterium tuberculosis. Also on record: scale not given: direction of the effect not stated beside the values. In kind it is functional. Particulars: 30 µM.

In experiment [2] the target is Shiga toxin 2 (Escherichia coli O157:H7) (UniProt P09385+P09386). Briefly: E. coli 0.157:H7 Shiga Toxin SOP - stx2 screening assay. Type of experiment: functional. More on the design: scale not given: direction of the effect not stated beside the values. Conditions: 30 µM.

`Cc1oc(C)c(C(=O)NCc2ccccn2)c1C`: the Percent Effect in experiment [1] was -4.72%; in experiment [2] it was 26.9%.
On the same counts, the results for `O=C(C1CCOC1)N1CCc2ncc(CNc3ccccn3)n2CC1` (centres undefined) are -0.229% and -21.5%.
On the same counts, the results for `CC(C)Cc1cc(C(=O)N2CCCC(n3cncn3)C2)[nH]n1` (centres undefined) are -3.97% and 2.44%.
The like results for `Cc1cnn(CCNCc2ccccc2Oc2cccnc2)c1` were, in that order, 10.1% and -15.5%.
Turning to `Cn1cnc2c1CCN(Cc1ccc(C(=O)N3CCCC3)cc1)C2`, the Percent Effect in experiment [1] was 0.745%; in experiment [2], -74.8%.
On the same counts, the results for `COc1cccc(CNC(=O)CC2CSc3ncc(C)c(=O)n32)c1` (centres undefined) are 1.5% and 6.98%.
The like results for `Cc1ccc2cc(CNCCCN3CCOCC3)c(=O)[nH]c2c1` were, in that order, -2.01% and -12.7%.
On the same counts, the results for `CCCNC(=O)Nc1cccc2c1CCN(S(C)(=O)=O)C2` are 6.02% and -15%.
As for `Cc1cnn(C2CCCN(C(=O)C3=NN(C)C(=O)CC3)C2)c1` (centres undefined), the Percent Effect in experiment [1] was 3.95%; in experiment [2], 3.74%.
The like results for `Cc1ccoc1C(=O)N1CC[C@H]2O[C@@H](C)C[C@H]2C1` were, in that order, -2.48% and -17.1%.
In the case of `Cc1cc(Nc2nc(C)cs2)nc(C2CCCCN2CCO)n1` (centres undefined), the Percent Effect was 0.7% in experiment [1] and -34.2% in experiment [2].
In the case of `CS(=O)(=O)NCc1cc2n(n1)CCCN(Cc1nc3ccccc3[nH]1)C2`, the Percent Effect in experiment [1] was -3.96%; in experiment [2] it was 22.6%.
The like results for `O=S(=O)(NCC1CCN(c2ccccn2)CC1)c1ccccc1F` were, in that order, -0.51% and -13.6%.
Turning to `CCC(CNC(=O)c1ccc(Br)o1)N1CCc2ccccc2C1` (centres undefined), the Percent Effect in experiment [1] worked out at 1.73%; in experiment [2] it was 8.06%.
As to `Cc1cc(-c2cnc(NC3CC3)nc2-c2ccc(C)o2)on1`, the Percent Effect is -2.52% in experiment [1] and 0.454% in experiment [2].
On the same counts, the results for `Fc1cccc(-c2nc(CN3CCCCC3Cn3cncn3)co2)c1` (centres undefined) are 0.0286% and 14.4%.
The like results for `c1csc(CN2Cc3nccn3CC(Cn3cncn3)C2)n1` (centres undefined) were, in that order, -2.48% and -4.98%.
